This note sets out measurements from the supplement of paper PMC8728848.

This is one part of a sample in which the strongest signals are shown more often than they occur.

Holding throughout (test): glycan array binding signal (z-score within array); higher = stronger binding
Conditions in all cases: glycan notation: IUPAC condensed, linker removed

For assay [1], the target named is GlcNAc(b1-3)Gal(b1-4)GlcNAc(b1-3)Gal(b1-4)GlcNAc(b1-2)Man(a1-3)[GlcNAc(b1-3)Gal(b1-4)GlcNAc(b1-3)Gal(b1-4)GlcNAc(b1-2)Man(a1-6)]Man(b1-4)GlcNAc(b1-4)[Fuc(a1-6)]GlcNAc. A digest of the protocol:
(§1)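 Glycan array data were curated from 3228 arrays in the Consortium for Functional Glycomics database and kept only where the protein sequence was available. Glycan names were converted to IUPAC-condensed notation, and columns mapping to the same glycan were averaged. The binding signal is a within-array Z-score, averaged across arrays of the same protein sequence at different concentrations or buffers and across linkers. Negative Z-scores can be read as non-binding.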

For assay [2], the target named is GlcNAc(b1-3)Gal(b1-4)GlcNAc(b1-3)Gal(b1-4)GlcNAc(b1-3)Gal(b1-4)GlcNAc(b1-2)Man(a1-3)[GlcNAc(b1-3)Gal(b1-4)GlcNAc(b1-3)Gal(b1-4)GlcNAc(b1-3)Gal(b1-4)GlcNAc(b1-2)Man(a1-6)]Man(b1-4)GlcNAc(b1-4)[Fuc(a1-6)]GlcNAc. An outline of the steps: as §1
Assay [3] deals with GlcNAc(b1-4)GlcNAc(b1-4)GlcNAc(b1-4)GlcNAc(b1-4)GlcNAc(b1-4)GlcNAc. A digest of the protocol:
as §1

A further assay has as its target GlcNAc(b1-6)GalNAc. A digest of the protocol:
as §1

In assay [4] the target is Man(a1-2)Man(a1-6)[Man(a1-3)]Man(a1-6)[Man(a1-2)Man(a1-2)Man(a1-3)]Man(b1-4)GlcNAc(b1-4)GlcNAc. An outline of the steps:
as §1

In assay [5] the target is Neu5Ac(a2-3)Gal(b1-3)GalNAc(b1-4)[Neu5Ac(a2-8)Neu5Ac(a2-3)]Gal(b1-4)Glc. An outline of the steps: as §1
For assay [6], the target named is Neu5Ac(a2-3)Gal(b1-3)GlcNAc. An outline of the steps:
as §1

Assay [7] concerns the target Neu5Ac(a2-3)Gal(b1-3)[GlcNAc(b1-6)]GalNAc. An outline of the steps:
as §1

In assay [8] the target is Neu5Ac(a2-3)Gal(b1-3)[Neu5Ac(a2-6)]GlcNAc(b1-3)[Fuc(a1-3)[Gal(b1-4)]GlcNAc(b1-6)]Gal(b1-4)Glc. An outline of the steps: as §1
The target in assay [9] is Neu5Ac(a2-3)Gal(b1-3)]Neu5Ac(a2-3)Gal(b1-4)]GlcNAc. An outline of the steps: as §1
The target in assay [10] is Neu5Ac(a2-3)Gal(b1-4)GlcNAc(b1-3)Gal(b1-4)GlcNAc(b1-3)Gal(b1-4)GlcNAc. A digest of the protocol:
as §1

Assay [11] concerns the target Neu5Ac(a2-3)Gal(b1-4)[Fuc(a1-3)]GlcNAc(b1-3)GalNAc. An outline of the steps:
as §1

Assay [12] concerns the target Neu5Ac(a2-3)[Neu5Ac(a2-6)]GalNAc. An outline of the steps: as §1
Assay [13] concerns the target Neu5Ac(a2-6)Gal(b1-4)GlcNAc(b1-2)[Neu5Ac(a2-6)Gal(b1-4)GlcNAc(b1-4)]Man(a1-3)[GlcNAc(b1-4)][Neu5Ac(a2-6)Gal(b1-4)GlcNAc(b1-2)[Neu5Ac(a2-6)Gal(b1-4)GlcNAc(b1-6)]Man(a1-6)]Man(b1-4)GlcNAc(b1-4)GlcNAc. An outline of the steps:
as §1

Assay [14] deals with Neu5Ac(a2-6)Gal(b1-4)GlcNAc(b1-2)[Neu5Ac(a2-6)Gal(b1-4)GlcNAc(b1-4)]Man(a1-3)[GlcNAc(b1-4)][Neu5Ac(a2-6)Gal(b1-4)GlcNAc(b1-4)Man(a1-6)]Man(b1-4)GlcNAc(b1-4)GlcNAc. An outline of the steps:
as §1

The target in assay [15] is Neu5Ac(a2-6)Gal(b1-4)GlcNAc(b1-3)Gal(b1-4)GlcNAc(b1-3)GalNAc. An outline of the steps:
as §1

In assay [16] the target is Neu5Ac(a2-6)Gal(b1-4)GlcNAc(b1-3)Gal(b1-4)[Fuc(a1-3)]GlcNAc(b1-3)Gal(b1-4)[Fuc(a1-3)]GlcNAc. A digest of the protocol:
as §1

For assay [17], the target named is Neu5Ac(a2-6)GalNAc(b1-4)GlcNAc6S. A digest of the protocol:
as §1

Assay [18] concerns the target Neu5Ac(a2-8)Neu5Ac(a2-3)[Gal(b1-3)GalNAc(b1-4)]Gal(b1-4)Glc. An outline of the steps:
as §1

The target of assay [19] is Neu5Gc(a2-3)Gal(b1-4)GlcNAc. An outline of the steps:
as §1

Assay [20] has as its target Neu5Gc(a2-3)Gal(b1-4)GlcNAc(b1-3)Gal(b1-4)GlcNAc(b1-2)Man(a1-3)[Neu5Gc(a2-3)Gal(b1-4)GlcNAc(b1-3)Gal(b1-4)GlcNAc(b1-2)Man(a1-6)]Man(b1-4)GlcNAc(b1-4)GlcNAc. A digest of the protocol:
as §1

The target of another assay is Neu5Gc(a2-6)GalNAc. An outline of the steps: as §1
For assay [21], the target named is Neu5Gc(a2-8)Neu5Gc(a2-3)Gal(b1-4)GlcNAc(b1-3)Gal(b1-4)GlcNAc. A digest of the protocol: as §1

Consider CTAEGIKKFEGDGYELFKDNFPAGEKFDNDDTNDQFYTVIF [MUB40 (Lactobacillus reuteri)], for which the “glycan array binding signal (z-score)” value in assay [1] is 2.39; in assay [2] it was 4.26; in [3], -0.138; with GlcNAc(b1-6)GalNAc, -0.355; in [4], -0.33; in [5] it was 1.18. The “glycan array binding signal (z-score)” value is -0.358 in assay [6]; 1.11 in [7]; -0.114 in assay [8]; -0.307 in assay [9]; 1.72 in assay [10]; 0.351 in [11]. The “glycan array binding signal (z-score)” value was 1.33 in assay [12]; 0.5 in assay [13]; -0.219 in assay [14]; 3.03 in assay [15]; 1.24 in assay [16]; 2.71 in [17]. In addition, the “glycan array binding signal (z-score)” value in assay [18] was -0.27; in [19], 2.42; in assay [20] it was 2.75; with Neu5Gc(a2-6)GalNAc, 0.011; in [21], 2.42.
